# Source: PubChem BioAssay (Tox21)
# Inconclusive results are not listed. Unmarked numbers belong to inactive results. Calls of active or inactive are those of the source. Calls come from the whole dose curve.
# Target: D(2) dopamine receptor (Homo sapiens) (UniProt P14416)
# Assay: Dopamine D2 receptor (DRD2) small molecule agonists, cell-based qHTS assay (AID 1963594); note: nearly all actives have a fitted effect of over 35% in size
# Details: HEK293-DRD2 cAMP HTRF, agonist mode, 30 min; series mostly up to 92.4 µM; activation: at the top concentration
# Source text: National Center for Advancing Translational Sciences [NCATS]
# Division of Preclinical Innovation [DPI]
# U.S. Environmental Protection Agency [EPA]
# National Institutes of Environmental Health Sciences [NIEHS]
# National Toxicology Program [NTP]
# U.S. Food and Drug Administration [FDA]
# DRD2 is the D2 subtype of the dopamine receptor, which is coupled to Gi subtype of G protein-coupled receptor. This G protein-coupled receptor inhibits adenylyl cyclase activity. The DRD2-HEK293 cell line stably expressing D2 dopamine receptor can be used for screening agonists and antagonists of interactions between D2 and its ligands. The Hek293-DRD2 cAMP assay is based on HTRF technology. It measures changes of cAMP accumulation in response to Gi coupled GPCR activation or inhibition.
# Tox21 Assay Protocol Summary:
# DRD2-Hek293 cells were dispensed at 600 cells/3uL/well in 1536-well white plates using a Multidrop Dispenser. After the assay plates were incubated at a 37 C/5% CO2 incubator for 24 h, 1 uL of Ro20-1724 at final concentration of 0.1 mM was transferred to the assay plate by a Flying Reagent Dispenser. Following Ro20-1724 addition, 23 nL of compound dissolved in DMSO, positive controls or DMSO only was added to the assay plates via Wako pintool station. The assay plates were incubated at room temperature for 10 min. Next, 1 uL of NKH477 at 200nM was added into the plates. After the assay plates were incubated at room temperature for an additional 30 min, 2.5 ul/well of cAMP-d2 and 2.5 ul/well of anti-cAMP-cryptate were added respectively into the assay plates using a Flying Reagent Dispenser. The plates were incubated at room temperature for 1 h. The fluorescence intensity in the plates was measured at 340 nm excitation and 665 & 620 nm emission by an Envision plate reader.
# % is set by controls: 0 for no effect and ±100 for the full control effect.
# Chain of D(2) dopamine receptor (Homo sapiens) (P14416 whole entry, looked up): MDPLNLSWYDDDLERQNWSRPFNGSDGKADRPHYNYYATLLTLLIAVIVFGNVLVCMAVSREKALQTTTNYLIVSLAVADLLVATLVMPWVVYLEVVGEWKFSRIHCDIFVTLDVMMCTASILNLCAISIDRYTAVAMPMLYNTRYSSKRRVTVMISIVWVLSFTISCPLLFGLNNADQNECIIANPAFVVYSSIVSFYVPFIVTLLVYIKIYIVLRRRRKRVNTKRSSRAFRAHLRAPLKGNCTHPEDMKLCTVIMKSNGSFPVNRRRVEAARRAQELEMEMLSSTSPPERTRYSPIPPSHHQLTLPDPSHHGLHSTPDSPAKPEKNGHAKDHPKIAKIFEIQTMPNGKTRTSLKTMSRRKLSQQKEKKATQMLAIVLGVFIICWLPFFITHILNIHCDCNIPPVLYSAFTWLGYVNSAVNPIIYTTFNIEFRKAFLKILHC
SMILES,activation,Potency
C=CCOc1cc(Cl)ccc1C(=O)NCCN(CC)CC,-8.32% [at 42.5 µM],
CN=C(NC#N)NCCSCc1nc[nH]c1C,,inactive
O=C(O)CNc1ccccc1,7.71%,
CC(C)c1ccc(C=O)cc1,-3.29%,
CCCc1c2oc(C(=O)O)cc(=O)c2cc2c(=O)cc(C(=O)O)n(CC)c12,6.35% [at 42.5 µM],
COc1cc(C(=S)N2CCOCC2)ccc1O,15% [at 42.5 µM],
CC(COCCO)OCCO (stereo not given),3.78%,
NCCNCCNCCN,,inactive
CC(=C(CCOC(=O)C(C)C)SSC(CCOC(=O)C(C)C)=C(C)N(C=O)Cc1cnc(C)nc1N)N(C=O)Cc1cnc(C)nc1N,-6.03% [at 42.5 µM],
C=CCOC(=O)CCCCCCCC,0.184%,
O=C(O)CCCCCC(=O)O,0.257%,
CCCCOC(O)CC (stereo not given),-0.138%,
O=C(O)c1cccc(C(F)(F)F)c1,6.35%,
C=C[Si](OC(=C)C)(OC(=C)C)OC(=C)C,1.49%,
CC/C=C\CCOC(=O)CC,0.128%,
C=C(C)C(=O)OCCCCCCCC(C)C,-1.17%,
O=[N+]([O-])c1ccccc1Nc1ccccc1,-0.477%,
C1CCC(SSC2CCCCC2)CC1,0.426%,
C=C(C)C(=O)OCCC(C)OC(=O)C(=C)C (stereo not given),-0.108%,
Cc1ccccc1OCC1CO1 (stereo not given),-0.524%,

SMILES,activation,Potency
CCOCCC(=O)OCC,0.446%,
CCOCCOCC,0.237%,
CNc1ccccc1,-1.46%,
O=C(O)CNC(=O)c1ccccc1I,-22.5% [at 42.5 µM],
CC(C)CCCCCOC(=O)CS,0.113%,
C/C(Cl)=C/CCl,-0.655%,
O=c1[nH]c(=O)c2ccccc2o1,-14.5% [at 42.5 µM],
O=Cc1ccc([N+](=O)[O-])cc1,-3.13%,
c1ccc(CSCc2ccccc2)cc1,1.97%,
CCC(C(=O)OCCOCCN(CC)CC)c1ccccc1 (stereo not given),-16.2% [at 42.5 µM],
COc1ccc(COC(C)=O)cc1,,inactive
CCCCCCCCCCCCCCCC(=O)NCCO,-6.47% [at 42.5 µM],
CCN(CC)CCNC(=O)c1ccc(NC(C)=O)cc1,-8.4% [at 42.5 µM],
NC1CCCCC1N (stereo not given),,inactive
CN(C)C(=O)Oc1ccc[n+](C)c1,-0.755% [at 42.5 µM],
CC(C)(C)NC(N)=O,-9.53%,
O=C1CCC(=O)O1,-2.13%,
Cc1ccc2c(c1)OCC(=O)CO2,4.05%,
CCCCCCCOC(=O)c1ccccc1C(=O)OCCCCCCC,4.11%,
Cc1cc(C)cc(OCC2CNC(=O)O2)c1 (stereo not given),0.917% [at 42.5 µM],
